The values that follow come from PubChem BioAssay.

Activity calls are given as the source filed them. The rule behind the calls is not given here. Where a SMILES comes first, the peptide text is derived from it. [ ]: non-standard residue; d: D form. The star is where a group is joined. ξ: configuration not given here. Piv = CC(C)(C)C(=O)*; ξNva = CCCC(N)C(=O)O

For the assay, the target named is Pantothenate synthetase (Mycobacterium tuberculosis (strain ATCC 25618 / H37Rv)) (UniProt P9WIL5). Briefly: Recombinant Mtb pantothenate synthetase (PanC) inhibitors, coupled enzyme, confirmatory (AID 375).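 Note: 0% = full reaction with vehicle and 100% = no enzyme background.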 Conditions: coupled enzyme assay; at 10 µM, stronger effect = higher value.
Chain of Pantothenate synthetase (Mycobacterium tuberculosis (strain ATCC 25618 / H37Rv)) (P9WIL5 whole entry, looked up): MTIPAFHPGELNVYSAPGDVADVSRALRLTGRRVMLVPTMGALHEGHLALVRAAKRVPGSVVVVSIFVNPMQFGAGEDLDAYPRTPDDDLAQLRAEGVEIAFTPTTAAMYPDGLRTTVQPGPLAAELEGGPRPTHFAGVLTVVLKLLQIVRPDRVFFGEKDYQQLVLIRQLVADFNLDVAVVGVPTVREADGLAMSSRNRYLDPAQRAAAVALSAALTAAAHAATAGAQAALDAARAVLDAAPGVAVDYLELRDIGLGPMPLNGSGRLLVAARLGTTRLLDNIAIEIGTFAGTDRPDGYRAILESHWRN
A word on the inhibition: it is the percentage by which the read-out fell short of the control. As for `CC1CN(S(=O)(=O)c2ccc(Cl)c(C(F)(F)F)c2)CC(C)O1` (centres undefined), the inhibition is 0% (inactive). The figure for `CCCOc1ccc(N2C(=O)CC(SCCN)C2=O)cc1` (centres undefined) is 0% (inactive); for `N#CCc1nc2c3c4c(sc3ncn2n1)CCCC4` it is 7% (inactive). For the molecule `CC(=O)N1CCN(C(=O)COc2ccc(Br)cc2)CC1`, the inhibition is 0% (inactive). For `Cc1[nH]nc(N=CC2=C(O)CC(C)(C)CC2=O)c1-c1ccc(Cl)cc1` the value was 0% (inactive). On to `COc1ccccc1Oc1coc2c(CN3CCN(C)CC3)c(O)ccc2c1=O`, for which the inhibition is 0% (inactive).

As to `Cc1ccc(-c2[nH]nc3c2C(c2ccoc2)C(C#N)=C(N)O3)cc1C` (centres undefined), the inhibition was 0% (inactive).

Take `COc1ccc(S(=O)(=O)N2CCN(C3CCCCCCC3)CC2)cc1`: the inhibition is 1% (inactive). For `COc1cccc(C2C(C(N)=O)=C(C)Nc3nc(CCCO)nn32)c1OC` (centres undefined) the value was 3% (inactive); for `COc1ccc(C2(C(=O)Nc3c(C)n(C)n(-c4ccccc4)c3=O)CCCC2)cc1OC`, 1% (inactive). The figure for `Cc1ccc2oc(C(=O)Nc3c(C)n(C)n(-c4ccccc4)c3=O)c(C)c2c1` is 0% (inactive). The figure for `CCOCCCNC(=O)CCNS(=O)(=O)c1ccc(C)cc1` is 2% (inactive); for `CC(C)(C)c1ccc(-c2nnc(SCCC#N)n2C2CCCC2)cc1` it is 0% (inactive). On to `O=C(Cn1cnc2c(nnn2Cc2ccccc2)c1=O)c1ccc(Cl)cc1`, for which the inhibition was 5% (inactive). For `O=C(Nc1ccc(O)cc1)C1CCCN1S(=O)(=O)c1ccc(F)cc1` (centres undefined), the inhibition was 0% (inactive).

For `CC1(C)NC(=O)N(CCCOc2ccc(Br)cc2Cl)C1=O`, the inhibition was 0% (inactive). In the case of `NC(N)=Nc1nc(CSCC/C(N)=N/S(N)(=O)=O)cs1`, the inhibition was 0% (inactive). For `CCOC(=O)CNC(=O)CSc1nc(N(C)C)nc(N2CCOCC2)n1`, the inhibition is 6% (inactive). Take `COc1ccc2[nH]c(=O)c(CN(C(=O)c3cccnc3)c3ccccc3OC)cc2c1`: the inhibition is 1% (inactive). For `CC(C(=O)NC1CCCCCC1)N(c1ccccc1)S(C)(=O)=O` (centres undefined) the value was 0% (inactive); for `CC1(C)CC(=O)C(CC(=O)NC(=O)NCc2ccccc2)=C(O)C1`, 0% (inactive).

As to `Cc1cc(C(=O)NCc2cccnc2)n(-c2ccccc2)n1`, the inhibition is 0% (inactive). The figure for `CCN(CC)CCNC(=O)c1ccc(N)cc1` is 0% (inactive); for `CS(=O)(=O)N1CCN(c2ccccc2NC(=O)c2ccc(-c3ccc(Cl)cc3Cl)o2)CC1` it is 7% (inactive). For `CCOC(=O)c1[nH]c(C)c(C(=O)Nc2ccc(Cl)cc2)c1C` the value was 0% (inactive); for `CCC(C)(C)NC(=O)CN(C(=O)c1snc(C(N)=O)c1N)c1ccc2c(c1)OCO2`, 11% (inactive). For `O=C(CN(c1ccc(F)cc1)S(=O)(=O)c1ccc2c(c1)OCCO2)Nc1cccnc1`, the inhibition was 0% (inactive). For `Cc1ccc(N=Cc2ccc[nH]2)c(O)c1` the value was 0% (inactive); for `O=C(CN(CC1CCCO1)C(=O)CCC(=O)Nc1ccccn1)NCC1CCCO1` (centres undefined), 8% (inactive); for `COc1ccc(C2CC(C(F)(F)F)n3ncc(C(=O)NCc4cccnc4)c3N2)cc1OC` (centres undefined), 0% (inactive). The figure for `Nn1c(SCc2csc(-c3ccccc3)n2)nnc1-c1cccs1` is 0% (inactive). The figure for `O=C(CSc1ncn[nH]1)NC1CC2CCC1C2` (centres undefined) is 0% (inactive); for `Cc1ccc(-c2nn3c(=O)c(C)nnc3s2)cc1` it is 0% (inactive); for `Cc1cc(N=Cc2cc(Br)ccc2O)no1` it is 6% (inactive).

`CC1(C)CC(=O)C(C=NCCO)=C(O)C1`: the inhibition is 0% (inactive).

With `CCCC(NC(=O)CNC(=O)C(C)(C)C)C(=O)O` (stereo not drawn) (Piv-Gly-[ξNva]-OH), the inhibition is 0% (inactive). The figure for `COc1ccccc1C(=O)NCC(c1cccnc1)N(C)C` (centres undefined) is 0% (inactive); for `COc1ccc(C2=NOC(C(=O)NC3CCCCC3)C2)cc1OC` (centres undefined) it is 2% (inactive). The figure for `CCOC(=O)NC1(NCc2ccccc2)Oc2ccccc2O1` is 0% (inactive).
